# Measurements from ChEMBL document CHEMBL2218924, “A broad activity screen in support of a chemogenomic map for kinase signalling research and drug discovery” (Biochem J, 2013).
# What was measured:
# [1] = molecular target: Tyrosine-protein kinase SYK (Homo sapiens) (UniProt P43405); settings: at 10 µM
# [2] = molecular target: T1, Mitogen-activated protein kinase kinase kinase 7 (Homo sapiens) (UniProt O43318); settings: at 1 µM
# T1 sequence (whole entry): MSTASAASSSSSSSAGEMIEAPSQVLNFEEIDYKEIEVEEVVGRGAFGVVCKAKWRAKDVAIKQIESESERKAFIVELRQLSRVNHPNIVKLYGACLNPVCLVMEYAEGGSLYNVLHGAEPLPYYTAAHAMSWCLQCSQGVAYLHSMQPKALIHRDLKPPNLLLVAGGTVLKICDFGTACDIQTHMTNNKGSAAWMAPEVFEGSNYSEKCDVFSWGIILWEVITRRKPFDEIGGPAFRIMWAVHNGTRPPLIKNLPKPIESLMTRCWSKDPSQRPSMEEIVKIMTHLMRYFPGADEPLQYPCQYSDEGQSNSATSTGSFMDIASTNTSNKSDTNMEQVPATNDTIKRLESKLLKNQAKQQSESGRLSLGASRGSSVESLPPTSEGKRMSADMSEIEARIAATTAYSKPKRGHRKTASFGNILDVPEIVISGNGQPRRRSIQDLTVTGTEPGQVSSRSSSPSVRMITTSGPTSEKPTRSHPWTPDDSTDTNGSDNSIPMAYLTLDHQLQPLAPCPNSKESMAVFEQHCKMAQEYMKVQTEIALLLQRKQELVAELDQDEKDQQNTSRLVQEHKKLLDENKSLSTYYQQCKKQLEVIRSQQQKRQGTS
# [3] = molecular target: T1, Mitogen-activated protein kinase kinase kinase 7 (Homo sapiens); settings: at 10 µM
# [4] = molecular target: T2, Serine/threonine-protein kinase TAO1 (Homo sapiens) (UniProt Q7L7X3); settings: at 10 µM
# T2 sequence (whole entry): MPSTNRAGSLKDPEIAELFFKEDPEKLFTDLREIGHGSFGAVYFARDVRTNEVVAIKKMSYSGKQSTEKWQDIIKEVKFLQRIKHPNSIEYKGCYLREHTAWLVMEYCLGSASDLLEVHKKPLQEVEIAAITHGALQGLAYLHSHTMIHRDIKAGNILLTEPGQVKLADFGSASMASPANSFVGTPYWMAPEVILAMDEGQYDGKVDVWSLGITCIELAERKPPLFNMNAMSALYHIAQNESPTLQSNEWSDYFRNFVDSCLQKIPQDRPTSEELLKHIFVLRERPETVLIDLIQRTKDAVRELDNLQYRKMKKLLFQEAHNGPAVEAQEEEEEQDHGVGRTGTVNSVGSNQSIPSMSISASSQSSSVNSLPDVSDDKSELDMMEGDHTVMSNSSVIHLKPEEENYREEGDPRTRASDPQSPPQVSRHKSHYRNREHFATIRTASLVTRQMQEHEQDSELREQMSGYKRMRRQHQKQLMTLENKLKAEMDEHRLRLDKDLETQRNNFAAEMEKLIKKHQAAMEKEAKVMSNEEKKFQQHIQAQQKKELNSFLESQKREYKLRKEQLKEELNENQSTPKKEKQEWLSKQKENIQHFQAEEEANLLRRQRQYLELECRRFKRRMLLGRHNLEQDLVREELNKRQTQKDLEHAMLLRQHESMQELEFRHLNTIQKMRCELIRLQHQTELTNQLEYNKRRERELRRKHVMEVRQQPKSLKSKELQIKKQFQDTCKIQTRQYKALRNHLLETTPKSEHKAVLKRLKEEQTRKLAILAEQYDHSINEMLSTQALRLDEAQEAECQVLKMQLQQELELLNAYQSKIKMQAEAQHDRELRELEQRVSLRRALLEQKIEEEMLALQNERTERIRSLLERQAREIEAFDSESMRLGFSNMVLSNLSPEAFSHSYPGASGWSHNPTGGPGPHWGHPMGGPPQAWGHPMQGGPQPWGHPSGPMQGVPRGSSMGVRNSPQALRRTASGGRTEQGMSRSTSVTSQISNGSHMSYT
# [5] = molecular target: T3, Serine/threonine-protein kinase TAO2 (Homo sapiens) (UniProt Q9UL54); settings: at 10 µM
# T3 sequence (whole entry): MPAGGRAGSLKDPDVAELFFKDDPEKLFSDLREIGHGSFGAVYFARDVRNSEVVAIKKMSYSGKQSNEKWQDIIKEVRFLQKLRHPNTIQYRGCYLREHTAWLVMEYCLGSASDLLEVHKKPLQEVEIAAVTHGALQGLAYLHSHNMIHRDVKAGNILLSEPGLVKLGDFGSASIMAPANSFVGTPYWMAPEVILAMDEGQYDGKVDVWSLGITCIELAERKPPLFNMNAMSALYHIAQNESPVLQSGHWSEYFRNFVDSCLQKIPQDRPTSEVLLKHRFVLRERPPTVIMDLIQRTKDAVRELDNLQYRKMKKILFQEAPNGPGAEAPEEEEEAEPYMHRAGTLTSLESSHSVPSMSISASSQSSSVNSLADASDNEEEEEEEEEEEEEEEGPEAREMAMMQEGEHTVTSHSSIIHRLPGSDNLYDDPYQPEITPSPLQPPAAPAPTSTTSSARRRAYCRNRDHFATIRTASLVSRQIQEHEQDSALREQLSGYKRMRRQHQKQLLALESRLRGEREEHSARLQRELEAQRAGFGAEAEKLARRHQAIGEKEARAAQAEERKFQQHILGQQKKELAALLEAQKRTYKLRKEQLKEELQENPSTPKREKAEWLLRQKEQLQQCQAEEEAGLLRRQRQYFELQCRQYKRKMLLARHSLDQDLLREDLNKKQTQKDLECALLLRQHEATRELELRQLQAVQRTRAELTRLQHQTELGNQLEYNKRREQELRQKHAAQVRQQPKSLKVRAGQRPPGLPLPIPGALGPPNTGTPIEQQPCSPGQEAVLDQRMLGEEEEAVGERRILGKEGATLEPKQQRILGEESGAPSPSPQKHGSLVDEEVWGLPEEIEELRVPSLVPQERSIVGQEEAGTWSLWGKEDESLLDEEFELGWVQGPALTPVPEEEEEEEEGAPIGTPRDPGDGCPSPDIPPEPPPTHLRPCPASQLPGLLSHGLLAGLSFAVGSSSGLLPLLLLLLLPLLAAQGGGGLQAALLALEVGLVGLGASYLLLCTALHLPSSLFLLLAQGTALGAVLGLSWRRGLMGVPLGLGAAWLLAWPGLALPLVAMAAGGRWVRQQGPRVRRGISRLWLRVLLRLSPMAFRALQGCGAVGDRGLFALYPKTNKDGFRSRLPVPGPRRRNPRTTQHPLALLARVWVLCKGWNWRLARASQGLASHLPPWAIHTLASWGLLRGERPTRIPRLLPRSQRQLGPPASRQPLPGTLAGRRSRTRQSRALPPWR
# [6] = molecular target: T4, Serine/threonine-protein kinase TAO3 (Homo sapiens) (UniProt Q9H2K8); settings: at 10 µM
# T4 sequence (whole entry): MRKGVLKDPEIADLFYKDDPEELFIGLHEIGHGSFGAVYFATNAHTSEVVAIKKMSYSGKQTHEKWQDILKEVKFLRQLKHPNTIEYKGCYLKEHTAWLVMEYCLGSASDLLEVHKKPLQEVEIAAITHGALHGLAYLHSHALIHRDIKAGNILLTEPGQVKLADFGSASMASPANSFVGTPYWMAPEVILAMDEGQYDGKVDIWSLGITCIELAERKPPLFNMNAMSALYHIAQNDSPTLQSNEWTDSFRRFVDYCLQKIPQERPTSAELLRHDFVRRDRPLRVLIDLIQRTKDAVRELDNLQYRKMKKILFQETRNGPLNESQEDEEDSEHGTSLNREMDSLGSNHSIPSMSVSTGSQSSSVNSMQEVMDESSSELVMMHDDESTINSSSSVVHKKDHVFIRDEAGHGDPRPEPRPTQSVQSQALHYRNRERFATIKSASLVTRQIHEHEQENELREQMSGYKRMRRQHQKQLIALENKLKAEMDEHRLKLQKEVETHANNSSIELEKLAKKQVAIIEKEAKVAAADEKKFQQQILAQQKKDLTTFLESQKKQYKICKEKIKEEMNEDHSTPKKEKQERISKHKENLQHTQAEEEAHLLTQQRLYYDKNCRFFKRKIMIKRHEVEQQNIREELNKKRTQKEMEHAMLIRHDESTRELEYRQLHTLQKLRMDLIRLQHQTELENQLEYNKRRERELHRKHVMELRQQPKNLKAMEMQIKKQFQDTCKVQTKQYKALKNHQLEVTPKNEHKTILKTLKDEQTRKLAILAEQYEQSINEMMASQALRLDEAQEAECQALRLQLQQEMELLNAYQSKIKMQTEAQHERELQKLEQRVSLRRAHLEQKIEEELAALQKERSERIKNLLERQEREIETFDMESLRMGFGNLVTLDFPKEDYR
# [7] = molecular target: T5, Serine/threonine-protein kinase TBK1 (Homo sapiens) (UniProt Q9UHD2); settings: at 1 µM
# T5 sequence (whole entry): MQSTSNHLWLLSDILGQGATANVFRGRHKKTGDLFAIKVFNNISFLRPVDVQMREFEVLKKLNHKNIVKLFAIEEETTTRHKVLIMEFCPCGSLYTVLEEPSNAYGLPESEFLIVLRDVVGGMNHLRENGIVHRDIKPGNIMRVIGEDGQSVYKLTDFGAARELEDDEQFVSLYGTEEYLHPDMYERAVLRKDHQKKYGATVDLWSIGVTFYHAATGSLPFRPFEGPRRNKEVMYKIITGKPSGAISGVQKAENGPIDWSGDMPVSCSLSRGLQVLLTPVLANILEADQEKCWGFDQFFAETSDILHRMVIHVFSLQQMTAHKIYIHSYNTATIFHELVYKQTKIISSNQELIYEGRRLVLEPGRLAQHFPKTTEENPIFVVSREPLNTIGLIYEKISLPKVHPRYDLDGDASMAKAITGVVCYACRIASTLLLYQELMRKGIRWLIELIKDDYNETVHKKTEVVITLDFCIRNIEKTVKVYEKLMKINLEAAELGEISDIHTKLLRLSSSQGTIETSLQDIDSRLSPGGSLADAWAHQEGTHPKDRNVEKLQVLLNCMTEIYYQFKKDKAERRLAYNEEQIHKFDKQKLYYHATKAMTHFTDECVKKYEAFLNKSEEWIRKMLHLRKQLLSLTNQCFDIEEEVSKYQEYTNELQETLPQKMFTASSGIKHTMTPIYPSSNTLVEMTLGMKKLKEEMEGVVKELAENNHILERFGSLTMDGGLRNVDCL
# [8] = molecular target: T4, Serine/threonine-protein kinase TAO3 (Homo sapiens); settings: at 1 µM
# [9] = molecular target: T2, Serine/threonine-protein kinase TAO1 (Homo sapiens); settings: at 1 µM
# [10] = molecular target: T3, Serine/threonine-protein kinase TAO2 (Homo sapiens); settings: at 1 µM
Structure (SMILES),residual activity [1] [%],residual activity [2] [%],residual activity [3] [%],residual activity [4] [%],residual activity [5] [%],residual activity [6] [%],residual activity [7] [%],residual activity [8] [%],residual activity [9] [%],residual activity [10] [%]
O=C1Nc2ccccc2/C1=C1/Nc2ccccc2/C1=N\OCCC(O)CO (stereo unspecified),42,36,38,45,70,71,9,–,–,–
N#Cc1cnc2cnc(NCc3cccnc3)cc2c1Nc1ccc(F)c(Cl)c1,2,–,87,–,–,7,5,18,–,–
Cc1cccc(-c2[nH]c(C(C)(C)C)nc2-c2ccc3c(c2)OCO3)n1,–,89,90,98,90,102,73,101,103,–
c1ccc(-c2n[nH]c3c2oc2ccccc23)cc1,82,88,100,72,78,73,67,95,–,98
CCC(=O)Nc1ccc2ncnc(Nc3cccc(Br)c3)c2c1,84,92,90,86,91,95,69,96,96,98
Nc1n[nH]c2nnc(-c3c(-c4ccccc4)nn4ccccc34)cc12,110,90,77,56,50,40,75,87,87,90
COc1ccc(C(=O)Nc2sc3c(c2C(N)=O)CCCC3)cc1OC,89,86,86,86,83,93,72,91,97,92
CC(C)n1cnc2/c(=N/c3cccc(Cl)c3)nc(NCCO)[nH]c21,56,77,24,59,63,54,57,93,87,70
N#CC(C#N)=C(N)/C(C#N)=C/c1ccc(O)cc1,74,–,89,81,87,85,82,99,–,–
CCN(CC)CCCCN1c2ccccc2Oc2ccc(Cl)cc21,93,97,90,100,92,96,91,101,117,100
